Values without a mark were called inactive. How the calls were made is not given here.
Molecular target: Pantothenate synthetase (Mycobacterium tuberculosis (strain ATCC 25618 / H37Rv)) (UniProt P9WIL5)
Assay: Recombinant Mtb pantothenate synthetase (PanC) inhibitors, coupled enzyme, confirmatory (AID 375);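 further: 0% = full reaction with vehicle and 100% = no enzyme background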
Details: coupled enzyme assay; at 10 µM, hits give high values

Sequence of Pantothenate synthetase (Mycobacterium tuberculosis (strain ATCC 25618 / H37Rv)) (P9WIL5 whole entry, looked up): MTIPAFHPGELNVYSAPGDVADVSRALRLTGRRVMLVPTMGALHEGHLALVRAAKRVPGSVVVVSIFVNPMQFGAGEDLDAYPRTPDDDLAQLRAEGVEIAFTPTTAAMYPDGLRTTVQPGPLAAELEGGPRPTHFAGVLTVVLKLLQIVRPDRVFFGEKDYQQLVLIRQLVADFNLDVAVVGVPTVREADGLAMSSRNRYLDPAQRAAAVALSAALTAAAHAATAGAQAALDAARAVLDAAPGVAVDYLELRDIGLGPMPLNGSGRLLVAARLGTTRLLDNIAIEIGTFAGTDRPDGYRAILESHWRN

With `Cc1nc2scc(-c3ccco3)c2c(=O)n1/N=C/N(C)C` as the molecule, how does the inhibition read?
Its inhibition is 0%.

With `COCCCNC(=O)c1c(N)n(-c2cccc(S(N)(=O)=O)c2)c2nc3ccccc3nc12` as the molecule, how does the inhibition read?
Its inhibition is 2%.

With `CCn1c(=O)cc(OCC(=O)Nc2nc(C)cs2)c2ccccc21` as the molecule, how does the inhibition read?
The inhibition was 0%.

For `O=C(CCN1CCN(C(=O)c2ccco2)CC1)Nc1ccc(F)cc1`, which inhibition is on record?
The inhibition was 2%.

With `O=C1c2oc3ccccc3c(=O)c2C(c2ccccn2)N1Cc1ccccc1` (stereo not given) as the molecule, how does the inhibition read?
The inhibition was 13%.

`Nn1cnnc1SCC(=O)Nc1ccc2c(c1)OCCO2` was tested. Which inhibition did it give?
Its inhibition is 0%.

`NS(=O)(=O)c1cc2c(cc1Cl)NC(C1C[C@H]3C=C[C@@H]1C3)NS2(=O)=O` (stereo not given in full) was tested. Which inhibition did it give?
The inhibition was 0%.

Which inhibition does the source give for `CCCOc1ccc(N2C(=O)CC(NCCCN3CCC(C(N)=O)CC3)C2=O)cc1` (stereo not given) here?
Its inhibition is 4%.

`CC(C)(C)SCCNC(=O)COc1ccc(Cl)cc1` was tested. Which inhibition did it give?
Its inhibition is 0%.

With `O=C(Nc1ccc2c(c1)OCO2)c1cccc(Cl)c1` as the molecule, how does the inhibition read?
Its inhibition is 0%.

Which inhibition does the source give for `COc1ccc2cnn(-c3ccccc3C)c(=O)c2c1OC` here?
The inhibition was 3%.

For `CCC(=O)N[C@@H]1CC(C(C)(C)NC(=O)CC)CC=C1C` (stereo not given in full), which inhibition is on record?
Its inhibition is 6%.

How did the inhibition turn out when `CCCN(Cc1cc2cc(C)ccc2[nH]c1=O)C(=O)c1cccc(OC)c1` was run?
The inhibition was 0%.

How did the inhibition turn out when `CCN(CC)S(=O)(=O)c1ccc2c(c1)nc(SCC(=O)NC1CC1)n2-c1ccccc1OC` was run?
The inhibition was 0%.

With `Cc1ccc(C)c(N(CC(=O)NCc2ccco2)C(=O)CCC(=O)Nc2ccccn2)c1` as the molecule, how does the inhibition read?
Its inhibition is 0%.

Which inhibition does the source give for `O=C(Nc1nnc(CCN2CCCCC2)s1)C1CCCCC1` here?
The inhibition was 0%.

With `COCCNC(=O)C(c1ccc(O)cc1)N(Cc1ccco1)C(=O)CCC(=O)Nc1nccs1` (stereo not given) as the molecule, how does the inhibition read?
Its inhibition is 1%.

`Cc1cc(Nc2ccccc2)n(-c2ccccc2)n1` was tested. Which inhibition did it give?
The inhibition was 3%.

For `Cc1cccc(NC(=O)COc2ccc(Br)cc2)n1`, which inhibition is on record?
Its inhibition is 0%.

`Cc1ccc(Cn2c(C(=O)NCCCN3CCOCC3)cc3sccc32)cc1` was tested. Which inhibition did it give?
The inhibition was 2%.

Which inhibition does the source give for `CC1(C)NC(=O)N(CC(O)COc2cccc(F)c2)C1=O` (stereo not given) here?
The inhibition was 0%.

For `CCOC(=O)c1c2n(c3ccc(O)cc13)CCCCC2`, which inhibition is on record?
Its inhibition is 0%.

For `O=C(Nc1ccccc1-c1ccccc1)NC1CCN(C(=O)N2CCOCC2)CC1`, which inhibition is on record?
Its inhibition is 0%.

How did the inhibition turn out when `COc1ccc(N2CCN(C(=O)Cc3ccc(-n4c(=O)[nH]c5ccccc5c4=O)cc3)CC2)cc1` was run?
The inhibition was 6%.

`CCOc1ccc2nc(Nc3nc4c(c(=O)[nH]3)CCC4)nc(C)c2c1` was tested. Which inhibition did it give?
Its inhibition is 0%.

For `Cc1ccc(C(c2sc3nc(C)nn3c2O)N2CC(C)OC(C)C2)cc1` (stereo not given), which inhibition is on record?
Its inhibition is 0%.

For `CCOC(=O)C1CCN(CC(=O)Nc2c(C(=O)OC)[nH]c3ccc(Cl)cc23)CC1`, which inhibition is on record?
Its inhibition is 5%.

`CCOC(=O)c1ccc(NC(=O)c2ccc(NS(C)(=O)=O)cc2)cc1` was tested. Which inhibition did it give?
The inhibition was 0%.

For `O=C(NCc1ccco1)c1cnc2n(c1=O)CCS2`, which inhibition is on record?
The inhibition was 0%.

With `Cc1ccccc1C(=O)NC1CCN(Cc2nnnn2Cc2ccccc2)CC1` as the molecule, how does the inhibition read?
Its inhibition is 4%.

For `OC[C@H]1O[C@@H](n2cnc3c(NC4CCCC4)ncnc32)[C@H](O)[C@@H]1O`, which inhibition is on record?
The inhibition was 1%.

How did the inhibition turn out when `COc1cc(C(=O)Nc2cccc(-c3nncn3C)c2)cc(OC)c1OC` was run?
Its inhibition is 0%.

With `CCN1CCN(C(=O)C2CC(c3ccc(F)cc3)=NO2)CC1` (stereo not given) as the molecule, how does the inhibition read?
The inhibition was 0%.

For `COc1ccccc1CNC(=O)C1CCCN(S(=O)(=O)c2cccc3cccnc23)C1` (stereo not given), which inhibition is on record?
The inhibition was 1%.

How did the inhibition turn out when `CCOC(=O)C1CCCN(CCC(C)c2ccccc2)C1` (stereo not given) was run?
Its inhibition is 1%.

With `Cc1ccc(S(=O)(=O)N2CCN(c3nc(C)nc4sc(C)c(C)c34)CC2)cc1` as the molecule, how does the inhibition read?
The inhibition was 2%.

`CCCCn1c(CN2CCN(c3ccc(F)cc3)CC2)nc2c1c(=O)n(C)c(=O)n2C` was tested. Which inhibition did it give?
Its inhibition is 2%.

With `Cc1cc(C)c(C#N)c(SCc2ccc(C#N)cc2)n1` as the molecule, how does the inhibition read?
The inhibition was 0%.

`COCCOc1nc2ccccc2nc1C` was tested. Which inhibition did it give?
The inhibition was 0%.

For `Cc1ccccc1CSCC(=O)c1c(N)n(C)c(=O)n(C)c1=O`, which inhibition is on record?
Its inhibition is 2%.
